About 7,900 targets were measured; listed, in parts, are those with a hit and a random draw of the rest. About 0.6% of all pairs of compound and target were hits.
Key:
Assay in all cases: log2 fold change, soluble protein after heating vs DMSO (PISA); higher = thermal stabilisation; K562 cells, 10 uM, 30 min; active = over 0.2 and 3.5 SD of the protein, either way, in both replicates (recomputed)
[1] = compound: C1=CC=C(C=C1)[C@H](COC2=CC3=C(C=C2)NC(=O)N3)NC(=O)C4=CC=CN(C4=O)CC5=CC(=C(C=C5)F)F
Outline: (§1)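 Soluble protein was quantified by TMTpro 16plex LC-MS/MS after channel sums were equalised. It was obtained as the supernatant after 21,000xg for 90 min from pooled aliquots of K562 cells (2×10^6 cells/mL, 10 μM compound, 30 min) heated for 3 min across 48°C-58°C and extracted in PBS with 0.5% NP-40 at 4°C. Thermal stability values are relative to control samples and come from duplicates. They are given as log2 fold changes.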

[2] = compound: CC1=C(SC2=C1C(=N[C@H](C3=NN=C(N32)C)CC(=O)N)C4=CC=C(C=C4)Cl)C
Outline: as §1

[3] = compound: CC1=C2C(=CC=C1)N=C(N(C2=O)C3=CC=CC=C3C)CN4C=NC5=C(N=CN=C54)N
Outline: as §1

[4] = compound: Cc1sc2c(c1C)C(c1ccc(Cl)cc1)=N[C@@H](CC(=O)OC(C)(C)C)c1nnc(C)n1-2
Outline: as §1

[5] = compound: c1ccc([C@@H]2C[C@H]2NC2CCNCC2)cc1
Outline: as §1

Measured: log2 fold change

DFFB (UniProt O76075)
inactive: [1] -0.027 | [2] 0.099 | [3] 0.048 | [4] 0.202 | [5] 0.049

FAM160A2 isoform 2 (UniProt Q8N612)
inactive: [1] -0.027 | [2] -0.054 | [3] 0.343 | [4] 0.148 | [5] -0.344

FAM117A (UniProt Q9C073)
inactive: [1] -0.004 | [2] 0.057 | [3] 0.027 | [4] 0.01 | [5] 0.012

EVC2 (UniProt Q86UK5)
Chain of UniProt Q86UK5 (Q86UK5 whole entry, looked up): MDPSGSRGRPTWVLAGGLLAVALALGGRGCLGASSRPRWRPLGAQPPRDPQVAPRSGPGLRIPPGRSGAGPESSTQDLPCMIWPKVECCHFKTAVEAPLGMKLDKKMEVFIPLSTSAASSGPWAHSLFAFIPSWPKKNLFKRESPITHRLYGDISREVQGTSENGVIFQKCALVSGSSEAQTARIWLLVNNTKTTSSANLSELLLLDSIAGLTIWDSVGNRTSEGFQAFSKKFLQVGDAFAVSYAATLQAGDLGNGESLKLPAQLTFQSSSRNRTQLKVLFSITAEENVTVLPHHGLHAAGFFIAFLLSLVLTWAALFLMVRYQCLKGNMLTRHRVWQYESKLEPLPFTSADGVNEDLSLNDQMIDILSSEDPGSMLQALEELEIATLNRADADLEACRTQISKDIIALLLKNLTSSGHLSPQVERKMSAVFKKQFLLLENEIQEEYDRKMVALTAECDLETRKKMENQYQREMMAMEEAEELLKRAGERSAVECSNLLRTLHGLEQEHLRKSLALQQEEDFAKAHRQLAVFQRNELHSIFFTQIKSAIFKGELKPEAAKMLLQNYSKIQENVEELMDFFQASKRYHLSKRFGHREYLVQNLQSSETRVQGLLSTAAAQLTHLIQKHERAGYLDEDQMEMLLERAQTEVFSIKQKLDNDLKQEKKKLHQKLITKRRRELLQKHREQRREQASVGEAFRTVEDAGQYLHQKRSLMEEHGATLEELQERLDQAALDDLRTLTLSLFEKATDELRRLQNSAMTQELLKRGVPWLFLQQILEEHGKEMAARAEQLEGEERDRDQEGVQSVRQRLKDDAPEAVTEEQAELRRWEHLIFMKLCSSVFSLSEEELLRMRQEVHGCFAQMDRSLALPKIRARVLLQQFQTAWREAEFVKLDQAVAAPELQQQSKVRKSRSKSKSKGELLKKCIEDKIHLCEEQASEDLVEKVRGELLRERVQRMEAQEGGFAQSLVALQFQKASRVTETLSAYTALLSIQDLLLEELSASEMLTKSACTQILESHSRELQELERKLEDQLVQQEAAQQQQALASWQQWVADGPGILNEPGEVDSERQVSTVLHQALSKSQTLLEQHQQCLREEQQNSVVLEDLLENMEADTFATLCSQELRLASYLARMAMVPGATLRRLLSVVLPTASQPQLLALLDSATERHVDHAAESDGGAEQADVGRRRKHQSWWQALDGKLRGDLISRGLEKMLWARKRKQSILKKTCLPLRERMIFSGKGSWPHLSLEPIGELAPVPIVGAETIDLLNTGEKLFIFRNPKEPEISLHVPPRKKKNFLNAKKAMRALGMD
inactive: [1] -0.064 | [2] -0.044 | [3] -0.141 | [4] 0.021 | [5] 0.081

EDC3 (UniProt Q96F86)
inactive: [1] -0.198 | [2] 0.12 | [3] 0.019 | [4] 0.063 | [5] 0.026

CYFIP1 (UniProt Q7L576)
inactive: [1] 0.009 | [2] 0.005 | [3] -0.009 | [4] -0.005 | [5] -0.029

DAB2 (UniProt P98082)
inactive: [1] -0.039 | [2] 0.051 | [3] 0.1 | [4] 0.121 | [5] 0.094

DDX5 (UniProt P17844)
inactive: [1] -0.061 | [2] 0.008 | [3] 0.067 | [4] -0.027 | [5] 0.038

FADS3 (UniProt Q9Y5Q0)
inactive: [1] 0.027 | [2] 0.023 | [3] 0.026 | [4] 0.025 | [5] -0.007

ERLIN2 (UniProt O94905)
inactive: [1] -0.025 | [2] -0.048 | [3] -0.038 | [4] 0.006 | [5] -0.044

DAG1 (UniProt Q14118)
inactive: [1] -0.068 | [2] 0.074 | [3] 0.072 | [4] 0.016 | [5] 0.049

ERCC6 (UniProt Q03468)
inactive: [1] 0.013 | [2] -0.025 | [3] -0.018 | [4] -0.008 | [5] 0.151

CTSV (UniProt O60911)
inactive: [1] -0.02 | [2] -0.087 | [3] 0.021 | [4] -0.065 | [5] 0.005

EIF4A1 (UniProt P60842)
Chain of UniProt P60842 (P60842 whole entry, looked up): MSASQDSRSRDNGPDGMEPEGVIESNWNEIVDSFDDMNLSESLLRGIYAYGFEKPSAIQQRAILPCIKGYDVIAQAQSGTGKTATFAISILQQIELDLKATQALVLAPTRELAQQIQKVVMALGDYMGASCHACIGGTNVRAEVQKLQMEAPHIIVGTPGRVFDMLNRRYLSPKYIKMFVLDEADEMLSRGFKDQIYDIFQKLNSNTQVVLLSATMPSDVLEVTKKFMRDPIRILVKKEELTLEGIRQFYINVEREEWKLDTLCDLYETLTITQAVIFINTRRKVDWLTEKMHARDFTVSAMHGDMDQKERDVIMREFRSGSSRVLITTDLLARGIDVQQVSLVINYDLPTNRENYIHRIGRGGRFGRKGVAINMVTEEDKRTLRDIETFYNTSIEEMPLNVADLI
inactive: [1] -0.043 | [2] 0.096 | [3] 0.05 | [4] -0.005 | [5] -0.042

FAM241A (UniProt Q8N8J7)
inactive: [1] -0.046 | [2] 0.034 | [3] 0.041 | [4] 0 | [5] 0.008

EXOC6 (UniProt Q8TAG9)
inactive: [1] -0.088 | [2] -0.006 | [3] 0.072 | [4] 0.031 | [5] -0.069

DNM2 (UniProt P50570)
Chain of UniProt P50570 (P50570 whole entry, looked up): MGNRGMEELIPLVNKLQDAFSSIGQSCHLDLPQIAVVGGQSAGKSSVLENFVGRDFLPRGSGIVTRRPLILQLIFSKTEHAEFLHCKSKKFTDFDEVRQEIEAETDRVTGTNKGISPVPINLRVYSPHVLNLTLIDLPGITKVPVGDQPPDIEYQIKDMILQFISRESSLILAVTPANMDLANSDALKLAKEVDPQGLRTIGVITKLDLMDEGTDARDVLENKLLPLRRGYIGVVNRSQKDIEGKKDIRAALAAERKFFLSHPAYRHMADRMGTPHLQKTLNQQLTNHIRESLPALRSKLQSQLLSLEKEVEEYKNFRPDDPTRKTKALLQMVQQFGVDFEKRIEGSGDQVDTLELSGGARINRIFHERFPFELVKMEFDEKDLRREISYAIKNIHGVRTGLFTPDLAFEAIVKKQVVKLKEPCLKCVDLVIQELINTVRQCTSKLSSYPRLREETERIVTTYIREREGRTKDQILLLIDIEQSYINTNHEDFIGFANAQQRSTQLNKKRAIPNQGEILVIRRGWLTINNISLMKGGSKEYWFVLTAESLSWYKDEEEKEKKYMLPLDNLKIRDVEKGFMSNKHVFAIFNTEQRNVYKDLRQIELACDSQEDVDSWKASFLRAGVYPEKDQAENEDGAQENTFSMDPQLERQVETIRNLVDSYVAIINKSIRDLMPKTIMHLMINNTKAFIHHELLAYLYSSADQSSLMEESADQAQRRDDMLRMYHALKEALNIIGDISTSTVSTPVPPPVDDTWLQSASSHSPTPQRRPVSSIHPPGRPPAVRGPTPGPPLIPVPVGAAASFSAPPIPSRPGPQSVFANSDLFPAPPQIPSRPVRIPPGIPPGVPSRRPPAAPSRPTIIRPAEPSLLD
inactive: [1] -0.023 | [2] 0.044 | [3] 0.078 | [4] -0.027 | [5] -0.036

CUX1 isoform 2 (UniProt Q13948)
Chain of UniProt Q13948 (Q13948 whole entry, looked up): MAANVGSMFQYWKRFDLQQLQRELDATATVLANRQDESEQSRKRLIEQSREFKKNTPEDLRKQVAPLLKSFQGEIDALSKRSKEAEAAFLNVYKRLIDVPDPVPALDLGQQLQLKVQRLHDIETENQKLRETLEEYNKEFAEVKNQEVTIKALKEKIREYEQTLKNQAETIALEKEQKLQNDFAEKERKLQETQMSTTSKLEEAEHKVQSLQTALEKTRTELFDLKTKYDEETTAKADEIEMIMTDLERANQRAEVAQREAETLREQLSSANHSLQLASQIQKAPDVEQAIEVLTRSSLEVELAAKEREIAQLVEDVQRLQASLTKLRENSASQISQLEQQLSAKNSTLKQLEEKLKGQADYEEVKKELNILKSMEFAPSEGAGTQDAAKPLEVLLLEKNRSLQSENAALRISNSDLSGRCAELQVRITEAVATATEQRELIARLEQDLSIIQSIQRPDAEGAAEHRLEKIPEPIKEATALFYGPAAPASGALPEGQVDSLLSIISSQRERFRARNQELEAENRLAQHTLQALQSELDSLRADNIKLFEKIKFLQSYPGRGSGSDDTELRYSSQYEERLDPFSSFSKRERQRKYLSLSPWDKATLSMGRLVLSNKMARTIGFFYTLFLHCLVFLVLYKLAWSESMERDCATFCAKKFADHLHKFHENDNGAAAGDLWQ
inactive: [1] -0.067 | [2] 0.013 | [3] 0 | [4] 0 | [5] 0.023

DNAJC1 (UniProt Q96KC8)
inactive: [1] -0.024 | [2] 0.054 | [3] 0.08 | [4] -0.015 | [5] 0.052

CTU1 (UniProt Q7Z7A3)
inactive: [1] -0.061 | [2] 0.025 | [3] 0.052 | [4] -0.006 | [5] -0.051

DYNC1LI2 (UniProt O43237)
Chain of UniProt O43237 (O43237 whole entry, looked up): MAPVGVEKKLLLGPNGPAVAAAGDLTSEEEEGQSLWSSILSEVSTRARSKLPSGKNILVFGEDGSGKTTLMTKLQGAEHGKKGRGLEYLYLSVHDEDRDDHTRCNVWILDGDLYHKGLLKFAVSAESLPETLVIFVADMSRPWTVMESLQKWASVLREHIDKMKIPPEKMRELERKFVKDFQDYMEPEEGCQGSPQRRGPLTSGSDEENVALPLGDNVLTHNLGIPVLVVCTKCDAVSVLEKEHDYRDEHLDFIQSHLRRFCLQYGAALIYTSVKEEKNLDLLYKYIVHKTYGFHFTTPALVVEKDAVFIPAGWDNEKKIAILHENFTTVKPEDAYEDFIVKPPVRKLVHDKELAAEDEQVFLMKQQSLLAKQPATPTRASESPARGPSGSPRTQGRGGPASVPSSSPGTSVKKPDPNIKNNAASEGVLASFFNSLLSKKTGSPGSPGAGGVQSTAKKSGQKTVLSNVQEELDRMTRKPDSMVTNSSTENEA
inactive: [1] -0.04 | [2] -0.071 | [3] 0.035 | [4] -0.028 | [5] 0.013

EEF1B2 (UniProt P24534)
inactive: [1] -0.037 | [2] -0.002 | [3] 0.036 | [4] 0.026 | [5] -0.034

EIF4G3 isoform 3 (UniProt O43432)
inactive: [1] -0.021 | [2] 0.021 | [3] 0.184 | [4] 0.038 | [5] -0.06

EXOC2 (UniProt Q96KP1)
inactive: [1] -0.054 | [2] 0.025 | [3] 0.03 | [4] 0.033 | [5] 0.011

ELOVL1 (UniProt Q9BW60)
inactive: [1] -0.16 | [2] 0.145 | [3] 0.045 | [4] -0.134 | [5] -0.05

DLD (UniProt P09622)
Chain of UniProt P09622 (P09622 whole entry, looked up): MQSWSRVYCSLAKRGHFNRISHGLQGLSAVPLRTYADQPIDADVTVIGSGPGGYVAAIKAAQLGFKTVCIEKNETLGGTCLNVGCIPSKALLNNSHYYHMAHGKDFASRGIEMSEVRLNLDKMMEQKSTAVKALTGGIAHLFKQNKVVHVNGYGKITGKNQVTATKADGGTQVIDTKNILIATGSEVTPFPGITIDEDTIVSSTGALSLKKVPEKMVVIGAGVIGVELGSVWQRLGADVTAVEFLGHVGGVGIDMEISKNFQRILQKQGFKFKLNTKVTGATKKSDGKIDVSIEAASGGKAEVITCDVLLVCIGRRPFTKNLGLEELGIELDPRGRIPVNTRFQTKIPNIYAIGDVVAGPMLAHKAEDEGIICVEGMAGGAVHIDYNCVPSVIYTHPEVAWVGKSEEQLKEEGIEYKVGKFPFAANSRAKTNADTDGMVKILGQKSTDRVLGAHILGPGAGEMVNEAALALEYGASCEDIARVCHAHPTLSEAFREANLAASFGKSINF
inactive: [1] 0.016 | [2] 0.006 | [3] -0.005 | [4] -0.016 | [5] 0.044

DHPS (UniProt P49366)
inactive: [1] -0.014 | [2] 0.013 | [3] -0.014 | [4] 0.013 | [5] 0.081

ERLIN1 (UniProt O75477)
inactive: [1] -0.007 | [2] -0.036 | [3] 0.002 | [4] -0.038 | [5] -0.026

EEF1G isoform 2 (UniProt P26641)
inactive: [1] -0.068 | [2] 0.005 | [3] -0.049 | [4] -0.001 | [5] -0.006

DEGS1 (UniProt O15121)
Chain of UniProt O15121 (O15121 whole entry, looked up): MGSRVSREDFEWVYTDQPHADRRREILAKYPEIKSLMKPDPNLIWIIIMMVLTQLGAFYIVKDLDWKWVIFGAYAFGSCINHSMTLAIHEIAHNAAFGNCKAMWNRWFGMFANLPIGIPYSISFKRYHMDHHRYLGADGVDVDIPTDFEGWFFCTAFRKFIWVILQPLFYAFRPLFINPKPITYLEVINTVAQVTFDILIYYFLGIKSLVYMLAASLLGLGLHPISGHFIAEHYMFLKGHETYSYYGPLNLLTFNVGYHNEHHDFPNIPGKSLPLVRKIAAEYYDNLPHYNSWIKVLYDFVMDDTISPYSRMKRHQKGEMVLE
inactive: [1] 0.083 | [2] 0.04 | [3] -0.001 | [4] 0.122 | [5] 0.052

DHCR7 (UniProt Q9UBM7)
active: [5] 1.06
inactive: [1] -0.061 | [2] 0 | [3] 0.093 | [4] -0.186

DPH5 isoform 5 (UniProt Q9H2P9)
inactive: [1] -0.025 | [2] 0.054 | [3] 0.092 | [4] -0.009 | [5] 0

DIAPH1 (UniProt O60610)
inactive: [1] -0.073 | [2] -0.027 | [3] 0.026 | [4] 0.049 | [5] -0.018

DHFR (UniProt P00374)
inactive: [1] -0.077 | [2] -0.014 | [3] 0.083 | [4] 0.058 | [5] 0.396

EEA1 (UniProt Q15075)
inactive: [1] 0.022 | [2] -0.015 | [3] 0.011 | [4] 0.021 | [5] 0.038

EXOC4 (UniProt Q96A65)
inactive: [1] -0.05 | [2] 0.052 | [3] 0.015 | [4] 0.081 | [5] -0.049

DYNC1I2 isoform 5 (UniProt Q13409)
inactive: [1] 0.019 | [2] 0.021 | [3] -0.006 | [4] -0.033 | [5] -0.019

DNAJB1 (UniProt P25685)
inactive: [1] -0.019 | [2] 0.015 | [3] 0.066 | [4] -0.003 | [5] -0.026

EDEM2 (UniProt Q9BV94)
inactive: [1] 0.194 | [2] 0.042 | [3] 0.013 | [4] -0.046 | [5] 0.012

ECH1 (UniProt Q13011)
inactive: [1] -0.072 | [2] 0.161 | [3] 0.086 | [4] -0.114 | [5] -0.046

EXOC7 (UniProt Q9UPT5)
inactive: [1] -0.063 | [2] -0.001 | [3] 0.035 | [4] 0.07 | [5] -0.014

EDC4 (UniProt Q6P2E9)
inactive: [1] 0.02 | [2] -0.004 | [3] 0.075 | [4] 0.023 | [5] 0.024

EFCAB14 (UniProt O75071)
active: [2] -0.293
inactive: [1] 0.045 | [3] 0.016 | [4] 0.018 | [5] 0.321

DNAH5 (UniProt Q8TE73)
inactive: [1] 0.074 | [2] 0.023 | [3] 0.08 | [4] 0.139 | [5] 0.062

DMXL1 (UniProt Q9Y485)
inactive: [1] -0.017 | [2] 0.003 | [3] 0.071 | [4] -0.016 | [5] -0.05

DBNL isoform 3 (UniProt Q9UJU6)
Chain of UniProt Q9UJU6 (Q9UJU6 whole entry, looked up): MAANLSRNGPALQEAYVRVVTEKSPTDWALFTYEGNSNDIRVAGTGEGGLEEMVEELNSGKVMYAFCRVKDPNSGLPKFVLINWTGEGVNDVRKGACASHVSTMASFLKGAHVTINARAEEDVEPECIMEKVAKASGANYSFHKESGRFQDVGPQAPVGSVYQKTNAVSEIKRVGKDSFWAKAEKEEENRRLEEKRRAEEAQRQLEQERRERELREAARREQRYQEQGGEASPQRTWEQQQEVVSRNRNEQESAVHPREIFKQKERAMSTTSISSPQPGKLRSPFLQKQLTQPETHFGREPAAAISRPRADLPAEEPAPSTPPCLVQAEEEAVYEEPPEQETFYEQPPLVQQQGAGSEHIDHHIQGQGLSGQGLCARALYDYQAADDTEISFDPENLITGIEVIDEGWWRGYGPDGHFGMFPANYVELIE
inactive: [1] -0.096 | [2] 0.002 | [3] 0.045 | [4] 0.029 | [5] 0.01

DIP2A (UniProt Q14689)
inactive: [1] -0.03 | [2] 0.042 | [3] -0.149 | [4] 0.019 | [5] -0.078

FAM193B (UniProt Q96PV7)
inactive: [1] -0.115 | [2] 0.011 | [3] -0.103 | [4] 0.273 | [5] -0.115

CTSA (UniProt P10619)
inactive: [1] 0.004 | [2] -0.063 | [3] -0.034 | [4] -0.018 | [5] 0.03

FAM83D (UniProt Q9H4H8)
inactive: [1] -0.068 | [2] 0.027 | [3] 0 | [4] 0.045 | [5] 0.06

DDB1 (UniProt Q16531)
inactive: [1] 0.023 | [2] -0.003 | [3] 0.01 | [4] 0 | [5] 0.016

FAM122A (UniProt Q96E09)
inactive: [1] 0.008 | [2] -0.055 | [3] -0.022 | [4] 0.158 | [5] 0.083

DDX4 (UniProt Q9NQI0)
inactive: [1] 0.052 | [2] -0.11 | [3] 0.213 | [4] 0.274 | [5] 0.001

Reference: the supplement of paper PMC10849652
